Data on twelve compounds can be found in ChEMBL document CHEMBL3988442, “University of Dundee, Small-Polar-MMV Screening Library” (2021).

The structures appear in SMILES notation. For part of these data: Potency and affinity values are given separately.

Holding throughout (parameters): scale not given: direction of the effect not stated beside the values
The target of test [1] is Protein translocase subunit SecA (Escherichia coli (strain K12)) (UniProt P10408). The test is described as follows: Assay to Identify E. coli SecA ATPase Inhibitors. The conditions noted are these: 30 µM. The test is classed as functional.
The target of test [2] is T1, Ubiquitin-activating enzyme e1, putative (Leishmania donovani (strain BPK282A1)) (UniProt E9BSI1).
T1 sequence (whole entry): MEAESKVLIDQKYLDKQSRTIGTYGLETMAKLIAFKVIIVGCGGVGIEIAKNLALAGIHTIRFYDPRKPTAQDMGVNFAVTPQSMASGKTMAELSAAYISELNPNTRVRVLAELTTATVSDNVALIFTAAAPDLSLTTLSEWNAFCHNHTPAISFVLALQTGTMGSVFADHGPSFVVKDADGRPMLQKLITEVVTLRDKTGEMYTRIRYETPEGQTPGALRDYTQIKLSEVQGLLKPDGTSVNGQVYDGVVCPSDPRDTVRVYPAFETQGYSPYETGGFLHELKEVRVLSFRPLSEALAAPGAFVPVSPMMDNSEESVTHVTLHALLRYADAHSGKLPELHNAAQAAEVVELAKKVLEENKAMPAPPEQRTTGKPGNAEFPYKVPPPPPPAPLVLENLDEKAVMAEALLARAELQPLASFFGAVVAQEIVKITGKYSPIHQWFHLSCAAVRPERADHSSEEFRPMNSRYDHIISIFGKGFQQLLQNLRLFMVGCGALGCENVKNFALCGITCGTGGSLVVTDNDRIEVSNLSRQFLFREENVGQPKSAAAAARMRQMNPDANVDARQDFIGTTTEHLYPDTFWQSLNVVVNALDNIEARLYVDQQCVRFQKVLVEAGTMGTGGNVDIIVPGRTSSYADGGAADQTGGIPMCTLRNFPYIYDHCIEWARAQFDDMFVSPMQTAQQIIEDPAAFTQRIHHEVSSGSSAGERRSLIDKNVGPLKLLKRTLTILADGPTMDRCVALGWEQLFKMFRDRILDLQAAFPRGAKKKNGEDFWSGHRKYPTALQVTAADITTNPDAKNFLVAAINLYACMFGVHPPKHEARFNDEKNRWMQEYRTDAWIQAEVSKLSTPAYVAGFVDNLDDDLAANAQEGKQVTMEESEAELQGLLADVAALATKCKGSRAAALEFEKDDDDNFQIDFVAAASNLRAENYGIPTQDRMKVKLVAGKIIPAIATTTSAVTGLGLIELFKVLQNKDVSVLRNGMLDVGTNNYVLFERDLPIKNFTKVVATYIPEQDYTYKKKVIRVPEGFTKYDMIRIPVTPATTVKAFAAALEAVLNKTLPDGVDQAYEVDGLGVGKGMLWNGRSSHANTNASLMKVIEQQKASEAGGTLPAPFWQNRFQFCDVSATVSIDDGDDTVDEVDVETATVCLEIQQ
The test can be described thus: Leishmania donovani Ubiquitin Activating Enzyme (LdE1). The test is classed as functional. The conditions noted are these: 30 µM.

Test [3] addresses Sialic acid-binding Ig-like lectin 9 (Homo sapiens) (UniProt Q9Y336). The test is described as follows: Hs-Siglec9 ALPHAscreen SOP 20170721. To be noted: 10 µM.
The next test relates to Trypanosoma cruzi. The test can be described thus: Trypanosoma cruzi phosphomannomutase and mannose-1-phosphate guanylyltransferase assay. To be noted: 10 µM. Format: functional.
Test [4] concerns the target T2, Arginase-2, mitochondrial (Homo sapiens) (UniProt P78540).
T2 sequence (whole entry): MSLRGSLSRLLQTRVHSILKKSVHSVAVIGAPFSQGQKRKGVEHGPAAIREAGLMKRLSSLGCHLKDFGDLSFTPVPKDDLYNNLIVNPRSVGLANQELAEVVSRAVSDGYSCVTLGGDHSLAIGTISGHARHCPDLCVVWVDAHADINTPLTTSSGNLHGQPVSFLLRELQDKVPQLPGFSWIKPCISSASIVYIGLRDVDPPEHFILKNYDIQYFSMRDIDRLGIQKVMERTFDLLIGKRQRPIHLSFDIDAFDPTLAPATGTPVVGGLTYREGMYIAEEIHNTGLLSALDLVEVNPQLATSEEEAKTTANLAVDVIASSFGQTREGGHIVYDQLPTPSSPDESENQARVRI
The test can be described thus: in vitro enzyme assay to detect the production of urea directly proportional to the activity of Arginase II. Further: in the data most compounds retested in dose-response had high values. The test is classed as functional. To be noted: 33.3 µM.

The target of test [5] is T3, Proteasome subunit beta (Trypanosoma cruzi) (UniProt O96673).
T3 sequence (whole entry): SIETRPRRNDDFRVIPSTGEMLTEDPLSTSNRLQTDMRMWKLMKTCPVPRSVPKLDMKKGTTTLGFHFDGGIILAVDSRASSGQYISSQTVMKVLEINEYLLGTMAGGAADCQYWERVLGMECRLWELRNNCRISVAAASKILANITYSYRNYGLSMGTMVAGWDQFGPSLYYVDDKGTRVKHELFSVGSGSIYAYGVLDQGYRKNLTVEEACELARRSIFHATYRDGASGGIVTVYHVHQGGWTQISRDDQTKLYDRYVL
The test is described as follows: Trypanosoma cruzi proteasome chymotrypsin-like activity (TcProtChymo) assay. Further: in the data most compounds retested in dose-response had high values. The test is classed as functional. The conditions noted are these: 9.37 µM.

Another test is filed under the species Homo sapiens. The test is described as follows: To identify inhibition of the IFN signalling (Jak-Stat) pathway via expression of an eGFP reporter gene under the control of an IFN-stimulated response element (ISRE) containing MxA promoter. Format: functional. To be noted: 30 µM.
The target in test [6] is T4, Tyrosyl-tRNA synthetase, putative (Trypanosoma cruzi (strain CL Brener)) (UniProt Q4DSP6).
T4 sequence (whole entry): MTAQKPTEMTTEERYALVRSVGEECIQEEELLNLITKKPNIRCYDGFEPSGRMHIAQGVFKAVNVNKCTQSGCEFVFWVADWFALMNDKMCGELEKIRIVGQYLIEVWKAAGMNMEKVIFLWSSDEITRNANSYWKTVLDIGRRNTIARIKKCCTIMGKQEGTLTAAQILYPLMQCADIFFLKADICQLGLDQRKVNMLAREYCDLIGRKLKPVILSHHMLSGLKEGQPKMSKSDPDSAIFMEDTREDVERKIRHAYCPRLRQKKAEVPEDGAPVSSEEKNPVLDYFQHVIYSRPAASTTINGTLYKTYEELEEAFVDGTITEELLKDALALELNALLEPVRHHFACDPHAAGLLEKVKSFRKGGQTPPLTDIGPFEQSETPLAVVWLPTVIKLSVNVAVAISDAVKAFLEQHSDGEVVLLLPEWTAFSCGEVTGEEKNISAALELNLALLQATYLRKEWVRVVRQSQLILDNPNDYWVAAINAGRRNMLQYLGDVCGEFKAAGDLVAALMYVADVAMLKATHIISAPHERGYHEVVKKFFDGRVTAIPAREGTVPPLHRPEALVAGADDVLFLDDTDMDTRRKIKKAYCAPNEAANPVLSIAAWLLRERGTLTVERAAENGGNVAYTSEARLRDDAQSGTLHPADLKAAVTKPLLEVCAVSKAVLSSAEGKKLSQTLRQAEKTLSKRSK
The test is described as follows: Trypanosoma cruzi tyrosyl tRNA synthetase (TcYRS) _High Tyrosine SOP. Further: in the data most compounds retested in dose-response had high values. The test is classed as functional. To be noted: 30 µM.

In test [7] the target is T4, Tyrosyl-tRNA synthetase, putative (Trypanosoma cruzi (strain CL Brener)). The test can be described thus: Trypanosoma cruzi tyrosyl tRNA synthetase (TcYRS) SOP. The test is classed as functional. The conditions noted are these: 30 µM.
In test [8] the target is Chromo domain-containing protein 1 (Saccharomyces cerevisiae (strain ATCC 204508 / S288c) (Baker's yeast)) (UniProt P32657). The test is described as follows: ScCHD-1 Enzyme Inhibition Assay. Further: in the data most compounds retested in dose-response had high values. Format: functional. To be noted: 30 µM.
Chain of Chromo domain-containing protein 1 (Saccharomyces cerevisiae (strain ATCC 204508 / S288c) (Baker's yeast)) (P32657 whole entry, the tested form may be a part): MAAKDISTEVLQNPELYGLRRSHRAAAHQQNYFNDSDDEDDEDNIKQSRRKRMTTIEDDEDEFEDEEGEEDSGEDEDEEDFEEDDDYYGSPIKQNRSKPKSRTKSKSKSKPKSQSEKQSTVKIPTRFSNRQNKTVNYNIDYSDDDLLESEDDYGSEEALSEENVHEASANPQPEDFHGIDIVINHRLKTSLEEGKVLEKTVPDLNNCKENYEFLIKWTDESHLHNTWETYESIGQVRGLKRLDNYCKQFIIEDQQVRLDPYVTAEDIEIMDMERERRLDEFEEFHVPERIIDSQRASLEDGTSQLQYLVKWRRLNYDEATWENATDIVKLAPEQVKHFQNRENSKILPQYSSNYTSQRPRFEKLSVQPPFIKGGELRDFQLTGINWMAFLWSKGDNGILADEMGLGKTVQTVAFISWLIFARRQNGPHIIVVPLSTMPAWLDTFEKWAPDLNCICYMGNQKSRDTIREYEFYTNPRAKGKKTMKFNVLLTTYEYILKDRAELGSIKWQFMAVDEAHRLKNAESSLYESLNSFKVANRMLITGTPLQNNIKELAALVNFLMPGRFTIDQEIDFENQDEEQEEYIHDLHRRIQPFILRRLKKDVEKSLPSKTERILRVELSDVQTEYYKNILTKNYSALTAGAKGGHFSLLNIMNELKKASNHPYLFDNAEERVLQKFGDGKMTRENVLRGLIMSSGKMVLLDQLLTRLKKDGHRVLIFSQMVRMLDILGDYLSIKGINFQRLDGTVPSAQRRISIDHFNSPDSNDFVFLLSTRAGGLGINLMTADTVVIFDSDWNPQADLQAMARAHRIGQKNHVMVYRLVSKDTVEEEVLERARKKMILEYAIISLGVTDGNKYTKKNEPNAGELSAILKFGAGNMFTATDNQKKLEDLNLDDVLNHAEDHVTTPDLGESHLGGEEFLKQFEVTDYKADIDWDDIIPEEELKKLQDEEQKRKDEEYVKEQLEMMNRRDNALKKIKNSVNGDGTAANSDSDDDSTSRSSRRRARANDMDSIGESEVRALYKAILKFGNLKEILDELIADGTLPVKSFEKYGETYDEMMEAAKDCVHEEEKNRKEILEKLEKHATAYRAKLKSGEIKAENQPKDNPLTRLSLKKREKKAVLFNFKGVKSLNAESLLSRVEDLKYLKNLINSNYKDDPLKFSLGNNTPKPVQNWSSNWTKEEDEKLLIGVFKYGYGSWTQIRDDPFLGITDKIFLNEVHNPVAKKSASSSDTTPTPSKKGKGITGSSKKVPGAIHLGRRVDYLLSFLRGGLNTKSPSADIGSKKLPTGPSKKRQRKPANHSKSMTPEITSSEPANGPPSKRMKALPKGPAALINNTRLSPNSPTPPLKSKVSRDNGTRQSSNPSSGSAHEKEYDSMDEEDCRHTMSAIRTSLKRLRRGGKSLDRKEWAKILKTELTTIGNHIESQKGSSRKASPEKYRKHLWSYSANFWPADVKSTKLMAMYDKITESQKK

Chain of Protein translocase subunit SecA (Escherichia coli (strain K12)) (P10408 whole entry): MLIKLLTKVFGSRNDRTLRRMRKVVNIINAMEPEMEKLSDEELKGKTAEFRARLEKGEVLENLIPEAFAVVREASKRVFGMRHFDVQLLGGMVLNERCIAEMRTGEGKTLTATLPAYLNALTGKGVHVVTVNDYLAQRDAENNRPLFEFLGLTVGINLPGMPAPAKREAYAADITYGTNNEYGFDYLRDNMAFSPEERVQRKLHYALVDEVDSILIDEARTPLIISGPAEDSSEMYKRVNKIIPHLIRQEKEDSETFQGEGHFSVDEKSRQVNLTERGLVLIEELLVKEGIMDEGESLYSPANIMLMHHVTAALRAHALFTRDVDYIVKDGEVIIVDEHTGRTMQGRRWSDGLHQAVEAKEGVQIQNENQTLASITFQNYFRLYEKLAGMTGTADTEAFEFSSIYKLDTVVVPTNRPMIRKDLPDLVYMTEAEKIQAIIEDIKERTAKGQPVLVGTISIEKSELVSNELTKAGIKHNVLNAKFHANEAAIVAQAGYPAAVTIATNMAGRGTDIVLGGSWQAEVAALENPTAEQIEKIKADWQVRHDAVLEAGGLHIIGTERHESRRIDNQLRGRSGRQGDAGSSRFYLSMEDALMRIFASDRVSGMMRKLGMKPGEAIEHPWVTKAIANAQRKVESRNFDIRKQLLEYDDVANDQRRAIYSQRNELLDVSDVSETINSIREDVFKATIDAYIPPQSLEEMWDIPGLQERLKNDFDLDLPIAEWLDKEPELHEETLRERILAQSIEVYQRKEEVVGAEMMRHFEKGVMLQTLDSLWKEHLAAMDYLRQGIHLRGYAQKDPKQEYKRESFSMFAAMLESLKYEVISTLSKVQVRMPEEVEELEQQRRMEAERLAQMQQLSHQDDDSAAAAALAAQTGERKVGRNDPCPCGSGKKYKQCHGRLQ
Chain of Sialic acid-binding Ig-like lectin 9 (Homo sapiens) (Q9Y336 whole entry): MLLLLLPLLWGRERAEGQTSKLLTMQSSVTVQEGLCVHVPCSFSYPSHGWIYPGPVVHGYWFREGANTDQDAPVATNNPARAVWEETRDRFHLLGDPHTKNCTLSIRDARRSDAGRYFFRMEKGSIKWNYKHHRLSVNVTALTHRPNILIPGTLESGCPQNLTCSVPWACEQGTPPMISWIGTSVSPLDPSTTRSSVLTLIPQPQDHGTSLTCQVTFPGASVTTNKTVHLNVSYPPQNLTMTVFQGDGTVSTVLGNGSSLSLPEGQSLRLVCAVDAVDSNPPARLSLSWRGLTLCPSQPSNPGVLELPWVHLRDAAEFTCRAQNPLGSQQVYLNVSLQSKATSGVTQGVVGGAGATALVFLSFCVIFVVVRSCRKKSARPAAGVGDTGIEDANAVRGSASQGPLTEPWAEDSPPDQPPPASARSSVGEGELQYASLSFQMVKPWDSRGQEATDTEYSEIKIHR

Regarding `Cc1ccc(-c2nc(CCNC(=O)NC3CCN(C)CC3)co2)cc1`, the Percent Effect in [1] is -4.38%; in test [2], 8%; in [3], -2.04%; in the test on Trypanosoma cruzi it was 1.81%; in [4], -4.88%; in test [5], 12.3%. Further, the Percent Effect in the test filed under Homo sapiens was 9.37%; in [6] it was 3.68%; in test [7], 5.13%; in test [8], -12.9%.
Regarding `CCS(=O)(=O)CCN1CCC(N(C)Cc2noc(C(C)C)n2)C1` (stereo not given), the Percent Effect in test [1] is -8.69%; in [2], 13%; in [3] it was 9.47%; with Trypanosoma cruzi, -1.87%; in test [4], -0.205%; in [5], 10.3%. Besides, the Percent Effect in the test filed under Homo sapiens was 10.2%; in test [6], 4.9%; in test [7], 11.8%; in [8] it was -6.07%.
Regarding `CC[C@H](C)Nc1nccc(-c2cnc3sc(C)c(C)n3c2=O)n1`, the Percent Effect is -6.51% in test [1]; 0% in [2]; 0.241% in test [3]; -3.61% in the test on Trypanosoma cruzi; -3.55% in test [4]; 12.6% in [5]. Besides, the Percent Effect in the test filed under Homo sapiens is 15.3%; in test [6] it was -3.68%; in test [7], -10.3%; in test [8] it was -9.65%.
In the case of `COc1ccc(F)cc1C(C)NC(=O)Cn1ccc(=O)n(C)c1=O` (stereo not given), the Percent Effect in test [1] stood at 2.28%; in test [2], 13%; in [3], 2.06%; with Trypanosoma cruzi, 2.05%; in [4], 5.94%; in [5], 9.82%. In addition, the Percent Effect was -0.632% in the test filed under Homo sapiens, 9.8% in test [6], 21.2% in [7] and -4.5% in test [8].
For the compound `COCC(C)NC(=O)c1cc(Br)c2c(c1)OCCO2` (stereo not given), the Percent Effect in test [1] was -0.916%; in test [2], 5.33%; in test [3], 4.72%; with Trypanosoma cruzi, -4.82%; in test [4], 8.43%; in test [5], 8.74%. Further, the Percent Effect is 10.6% in the test filed under Homo sapiens, -2.63% in test [6], 2.56% in test [7] and -7.03% in test [8].
As for `OC(COCc1ccccc1F)CN1CCc2c(ncn2C2CC2)C1` (stereo not given), the Percent Effect was -3.46% in test [1]; -5.33% in test [2]; 7.5% in test [3]; -4.02% with Trypanosoma cruzi; 2.66% in test [4]; 8.06% in [5]. Further, the Percent Effect in the test listed under Homo sapiens was 10.4%; in test [6], 2.63%; in [7], 0%; in test [8] it was -6.26%.
As for `Cc1ccc(NC(=O)C(C)N2CCCN(c3nccs3)CC2)c(C)c1` (stereo not given), the Percent Effect in [1] is -1.1%; in test [2] it was 15.4%; in test [3] it was -3.51%; with Trypanosoma cruzi, -1.41%; in test [4], 4.51%; in [5] it was 14.1%. Moreover, the Percent Effect is 8.08% in the test filed under Homo sapiens, 2.39% in test [6], 6.02% in test [7] and -0.819% in [8].
As for `Cc1cnn(CC2CN(CC(=O)N(C)Cc3cccs3)CCO2)c1` (stereo not given), the Percent Effect in [1] is -1.07%; in test [2], 5.33%; in test [3], -0.649%; with Trypanosoma cruzi it was -5.82%; in [4] it was 9.31%; in test [5], 13.8%. For the same compound, the Percent Effect in the test listed under Homo sapiens was 11.2%; in test [6], 2.63%; in test [7] it was 2.56%; in [8], -11.2%.
`CN(CC(=O)Nc1ccc(Br)cn1)C(=O)Cc1ccc(O)cc1`: the Percent Effect in test [1] is -6.43%; in test [2] it was -18.7%; in [3], 0.45%; in the test with Trypanosoma cruzi it was 2.61%; in test [4], -0.887%; in [5] it was 8.4%. Also, the Percent Effect is 0.283% in the test listed under Homo sapiens, 3.68% in test [6], -82% in test [7] and -5.7% in [8].
In the case of `Cc1cc2c(cc1C(=O)N1CC[C@H](CO)[C@@H](O)C1)OCCO2`, the Percent Effect in test [1] was -9.1%; in test [2], 2.7%; in test [3] it was 2.86%; in the test with Trypanosoma cruzi it was 4.37%; in test [4], 1.05%; in test [5], 8.22%. Besides, the Percent Effect was -0.0662% in the test filed under Homo sapiens, 4.79% in test [6], 12.2% in test [7] and -4.74% in test [8].
Turning to `Cc1cc(NC(=O)NCC2CCOC2)no1` (stereo not given), the Percent Effect in test [1] is 0.735%; in [2], 10.7%; in test [3] it was 0.0318%; in the test with Trypanosoma cruzi it was -6.63%; in test [4], 9.76%; in [5] it was 5%. In addition, the Percent Effect in the test filed under Homo sapiens is 5.61%; in test [6] it was 4.74%; in test [7] it was 7.69%; in test [8] it was -11.3%.
In the case of `Cc1cc2c(=O)n3c(nc2s1)CCN(Cc1cnc(C(C)C)nc1)CC3`, the Percent Effect is -1.05% in [1]; 4% in [2]; -0.31% in test [3]; -7.69% in the test on Trypanosoma cruzi; 3.98% in test [4]; 5.91% in [5]. Moreover, the Percent Effect was 28.4% in the test filed under Homo sapiens, 0% in test [6], 5% in [7] and -25.8% in test [8].
